Test [1] in a line: APR_HepG2_CellLoss_72hr: Apredica 72-hour HepG2 Assay for Cell Loss (AID 2282915). As to conditions: high-content imaging. The essentials: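 HepG2 cells exposed 72 h to compound at 0.39–200 uM (10 concentrations, duplicate) in 0.5% DMSO. Fixed with 3.7% formaldehyde and Hoechst 33342-stained. Imaged at 20x; nuclear count gives cell number, fitted bidirectionally versus DMSO.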

A short description of test [2]: APR_HepG2_P-H2AX_72hr: Apredica 72-hour HepG2 Assay for H2AX Phosphorylation (AID 2282916).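 Also: phospho-histone H2A.x immunostain intensity per cell marking DNA damage.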 The note with it: imaging, actives raise or lower the signal. The gist of the method:
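Following 72 hr treatment with 0.39–200 uM compound, HepG2 cells were formaldehyde-fixed, permeabilized and stained for phospho-H2A.x; signal was measured by high-content imaging and fitted bidirectionally against DMSO controls.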

Test [3] is described as follows: APR_HepG2_MitoMembPot_72hr: Apredica 72-hour HepG2 Assay for Mitochondrial Membrane Potential (AID 2282917). The note with it: imaging, actives raise or lower the signal. The gist of the method:
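HepG2 cells dosed 72 hr with compound at 0.39–200 uM in duplicate, 0.5% v/v DMSO final. Mitochondria stained with 250 nM MitoTracker Red CMXRos for 30 min before formaldehyde fixation, imaged by high-content fluorescence; bidirectional fit versus DMSO.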

A short description of test [4]: APR_HepG2_MitoticArrest_72hr: Apredica 72-hour HepG2 Assay for Mitotic Arrest (AID 2282918). As to conditions: high-content imaging, actives raise or lower the signal. The gist of the method: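 High-content imaging of fixed human HepG2 cells after 72 h compound exposure (0.39–200 uM, duplicates, 0.5% DMSO); mitotic arrest scored from phospho-histone H3 and nuclear Hoechst staining relative to DMSO.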

The nature of test [5]: APR_HepG2_MicrotubuleCSK_72hr: Apredica 72-hour HepG2 Assay for Microtubule CSK Stabilty (AID 2282919). The note with it: HepG2 microtubule cytoskeleton, high-content imaging, actives raise or lower the signal. The gist of the method:
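HepG2 cells were exposed 72 hr to compound at 0.39–200 uM in duplicate (0.5% DMSO final), then fixed and permeabilized. Alpha-tubulin immunofluorescence was imaged by high-content microscopy, with bidirectional fitting against DMSO and taxol as positive control.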

Test [6] is described as follows: APR_HepG2_P-H2AX_24hr: Apredica 24-hour HepG2 Assay for H2AX Phosphorylation (AID 2282920). As to conditions: high-content imaging, actives raise or lower the signal. The essentials: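 High-content imaging of phospho-histone H2A.x immunofluorescence, nuclei counterstained with Hoechst 33342, in fixed HepG2 cells. Compounds ran 0.39–200 uM in duplicate for 24 h, final DMSO 0.5%. Signal change fitted both directions against DMSO.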

Test [7] in a line: APR_HepG2_StressKinase_72hr: Apredica 72-hour HepG2 Assay for Stress Kinase (AID 2282921). The note with it: HepG2 stress kinase (phospho-c-Jun) imaging, actives raise or lower the signal. The gist of the method: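 Fluorescence intensity of Cy3-tagged anti-phospho-c-Jun antibody, quantified per cell from Hoechst-defined nuclei across six images per well, served as the read-out following 72 h exposure (0.39–200 uM, 0.5% v/v DMSO).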

The nature of test [8]: APR_HepG2_StressKinase_24hr: Apredica 24-hour HepG2 Assay for Stress Kinase (AID 2282922). As to conditions: HepG2 stress kinase (phospho-c-Jun) imaging, actives raise or lower the signal. The gist of the method:
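HepG2 cells exposed 24 h to 0.39–200 uM compound in duplicate (0.5% v/v DMSO final). Cells fixed in 3.7% formaldehyde, permeabilized and immunostained for phospho-c-Jun; read by high-content fluorescence imaging, fitted bidirectionally against DMSO.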

Test [9] is described as follows: APR_HepG2_p53Act_72hr: Apredica 72-hour HepG2 Assay for p53 Activation (AID 2282923).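 Also: average cellular p53 protein immunofluorescence intensity in HepG2 cells.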 The note with it: high-content imaging, actives raise or lower the signal. The essentials: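 HepG2 monolayers receive test compounds in duplicate at ten concentrations (0.39 through 200 uM) for 72 hr. They are then formaldehyde-fixed, antibody-labelled for p53, Hoechst-stained and imaged, with activity fitted bidirectionally versus DMSO.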

Test [10] can be described thus: APR_HepG2_MitoMass_72hr: Apredica 72-hour HepG2 Assay for Mitochondrial Mass (AID 2282924).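 Also: MitoTracker Red CMXRos stain intensity per cell imaged as mitochondrial mass.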 The note with it: high-content imaging, actives raise or lower the signal. The gist of the method:
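HepG2 cells dosed 72 hr at 0.39–200 uM (0.5% DMSO), in duplicate. MitoTracker Red CMXRos 250 nM loaded 30 min before formaldehyde fixation; high-content fluorescence imaging, bidirectional fit versus DMSO.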

A short description of test [11]: APR_HepG2_NuclearSize_72hr: Apredica 72-hour HepG2 Assay for Nuclear Size (AID 2282925). As to conditions: high-content imaging, actives raise or lower the signal. The gist of the method:
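HepG2 cells dosed 72 h at 0.39–200 uM (10 concentrations, duplicate) in 0.5% v/v DMSO final. Fixed, Hoechst 33342-stained nuclei imaged; nuclear diameter measured by automated image analysis. Bidirectional fit versus DMSO.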

Test [12] in a line: ATG_CRE_CIS: Attagene CIS-FACTORIAL HepG2 Assay for human cAMP Responsive Element (CRE) binding protein 3 (AID 2282926). The note with it: HepG2 CRE cis-reporter, Attagene multiplexed mRNA; actives raise or lower the signal. The gist of the method:
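Multiplexed transcription-unit reporters transfected into HepG2; 24 h dosing; RT-PCR/capillary electrophoresis fluorescence read-out; bidirectional fit vs DMSO.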

Test [13] addresses CCAAT/enhancer-binding protein beta (Homo sapiens) (UniProt P17676). The test can be described thus: ATG_C_EBP_CIS: Attagene CIS-FACTORIAL HepG2 Assay for human CCAAT/Enhancer Binding Protein (C/EBP) beta (AID 2282927). The note with it: HepG2 Attagene cis-factorial transcription factor reporter; actives raise or lower the signal. The essentials:
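HepG2 transiently transfected with multiplexed reporter units under cis-regulatory promoters reporting endogenous C/EBPb activity. After 24 h exposure, reporter mRNA assayed by RT-PCR, fluorescent labelling, HpaI digestion and capillary electrophoresis; bidirectional fitting versus DMSO.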

Test [14] is described as follows: ATG_CMV_CIS: Attagene CIS-FACTORIAL HepG2 Assay for human CMV (Internal Marker) (AID 2282928).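 Also: endpoint acts as a background internal control marker rather than a target.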 The note with it: HepG2 CMV promoter reporter, transcription factor profiling; actives raise or lower the signal. The essentials: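 CMV internal-marker background readout in transiently transfected HepG2 cells bearing cis-regulated reporter units. Reporter mRNA is measured 24 h after dosing by RT-PCR and capillary electrophoresis, with bidirectional fitting against DMSO.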

A short description of test [15]: ATG_DR4_LXR_CIS: Attagene CIS-FACTORIAL HepG2 Assay for human Liver X Receptor (LXR), DR4 submotif (AID 2282929). As to conditions: HepG2 Attagene DR4 cis-reporter, mRNA transcription; actives raise or lower the signal. The essentials: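 The endpoint is DR4-element-driven reporter transcripts after 24 h chemical exposure of transfected HepG2 cells. These were measured via RT-PCR and capillary electrophoresis, and gain or loss of signal was fitted relative to DMSO controls.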

The target in test [16] is Aryl hydrocarbon receptor (Homo sapiens) (UniProt P35869). The test can be described thus: ATG_Ahr_CIS: Attagene CIS-FACTORIAL HepG2 Assay for human Aryl Hydrocarbon Receptor (Ahr) (AID 2282930). The note with it: HepG2 AhR cis-factorial reporter transcription; actives raise or lower the signal. The essentials: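 HepG2 cells transiently transfected with cis-element-driven multiplexed reporter units; endogenous AhR activity read as reporter mRNA 24 h after dosing, via RT-PCR, 6-FAM labelling, HpaI digestion and capillary electrophoresis. Bidirectional fit relative to DMSO.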

Test [17] is described as follows: ATG_AP_1_CIS: Attagene CIS-FACTORIAL HepG2 Assay for human Activator Protein 1 (AP-1) (AID 2282931). As to conditions: HepG2 Attagene cis-factorial AP-1 reporter mRNA; actives raise or lower the signal. The essentials:
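Readout is reporter transcript level from endogenous transcription factor activity, quantified by RT-PCR with fluorescent primer extension and capillary electrophoresis. Transiently transfected HepG2 cells, 24 h exposure. Curves fitted both directions versus DMSO.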

A short description of test [18]: ATG_AP_2_CIS: Attagene CIS-FACTORIAL HepG2 Assay for human Activator Protein 2 (AP-2) (AID 2282932). The note with it: HepG2 AP-2 cis-reporter, Attagene transcription factor profiling; actives raise or lower the signal. The essentials: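 Multiplexed mRNA reporter assay in HepG2: cis-regulated units report endogenous factor activity after 24 h treatment. Fluorescence from capillary electrophoresis of RT-PCR products gives the signal, with DMSO as baseline.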

The nature of test [19]: ATG_BRE_CIS: Attagene CIS-FACTORIAL HepG2 Assay for human Bone Morphogenetic Protein (BMP) Response Element (BRE) (AID 2282933). As to conditions: HepG2 BMP response element reporter, Attagene transcription factor profiling; actives raise or lower the signal. The gist of the method: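 After a 24 h chemical treatment, transiently transfected HepG2 cells were lysed for RNA; reporter transcripts were quantified by fluorescent RT-PCR and capillary electrophoresis, normalised to DMSO.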

Test [20] concerns the target Retinoic acid receptor alpha (Homo sapiens) (UniProt P10276). The test is described as follows: ATG_DR5_RAR_CIS: Attagene CIS-FACTORIAL HepG2 Assay for human Retinoic Acid Receptor Alpha (RARE), DR5 submotif (AID 2282934). The note with it: HepG2 Attagene cis-factorial RARE DR5 reporter, mRNA; actives raise or lower the signal. The gist of the method:
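HepG2 cells transiently transfected with multiplexed reporter units; DR5 cis-element drives reporter through endogenous transcription factors. After 24 h dosing, reporter mRNA quantified by RT-PCR, fluorescent labeling, HpaI digestion and capillary electrophoresis; bidirectional fitting versus DMSO.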

Calls of active or inactive are those of the source. The calls were made as follows: active = hit-call score of the fitted dose curve at least 0.9, where 1 is the maximum; inactive = score below 0.9.

Chain of CCAAT/enhancer-binding protein beta (Homo sapiens) (P17676 whole entry, looked up): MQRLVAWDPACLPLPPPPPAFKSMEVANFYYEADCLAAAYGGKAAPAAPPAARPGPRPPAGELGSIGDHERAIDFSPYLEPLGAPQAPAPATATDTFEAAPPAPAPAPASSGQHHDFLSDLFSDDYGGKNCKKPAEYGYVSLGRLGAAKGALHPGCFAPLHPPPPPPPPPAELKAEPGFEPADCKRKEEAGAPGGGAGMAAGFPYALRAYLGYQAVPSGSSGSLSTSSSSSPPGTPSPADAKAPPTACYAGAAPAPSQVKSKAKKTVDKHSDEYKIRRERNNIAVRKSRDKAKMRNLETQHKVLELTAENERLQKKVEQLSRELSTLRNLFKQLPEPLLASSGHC
Chain of Aryl hydrocarbon receptor (Homo sapiens) (P35869 whole entry, looked up): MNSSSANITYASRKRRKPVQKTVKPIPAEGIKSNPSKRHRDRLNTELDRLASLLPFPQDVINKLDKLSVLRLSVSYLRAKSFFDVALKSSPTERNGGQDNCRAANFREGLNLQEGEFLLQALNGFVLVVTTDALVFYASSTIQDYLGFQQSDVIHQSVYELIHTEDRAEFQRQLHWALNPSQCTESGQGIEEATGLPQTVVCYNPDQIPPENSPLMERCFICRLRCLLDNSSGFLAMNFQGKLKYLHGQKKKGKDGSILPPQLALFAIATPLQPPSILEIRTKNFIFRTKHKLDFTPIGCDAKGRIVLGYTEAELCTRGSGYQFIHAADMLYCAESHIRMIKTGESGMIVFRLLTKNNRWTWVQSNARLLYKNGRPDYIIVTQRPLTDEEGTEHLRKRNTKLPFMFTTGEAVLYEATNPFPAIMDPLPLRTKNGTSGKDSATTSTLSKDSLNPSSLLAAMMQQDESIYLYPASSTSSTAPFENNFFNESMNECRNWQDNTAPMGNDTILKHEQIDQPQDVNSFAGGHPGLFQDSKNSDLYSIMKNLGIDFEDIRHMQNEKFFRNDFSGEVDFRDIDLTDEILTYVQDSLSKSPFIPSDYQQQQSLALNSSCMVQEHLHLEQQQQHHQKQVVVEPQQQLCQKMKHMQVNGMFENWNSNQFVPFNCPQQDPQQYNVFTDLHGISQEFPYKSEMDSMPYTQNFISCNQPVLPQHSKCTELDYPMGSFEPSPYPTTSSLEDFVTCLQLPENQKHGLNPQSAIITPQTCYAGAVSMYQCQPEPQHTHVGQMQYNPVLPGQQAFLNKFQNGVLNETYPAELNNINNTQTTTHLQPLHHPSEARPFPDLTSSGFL
Chain of Retinoic acid receptor alpha (Homo sapiens) (P10276 whole entry, looked up): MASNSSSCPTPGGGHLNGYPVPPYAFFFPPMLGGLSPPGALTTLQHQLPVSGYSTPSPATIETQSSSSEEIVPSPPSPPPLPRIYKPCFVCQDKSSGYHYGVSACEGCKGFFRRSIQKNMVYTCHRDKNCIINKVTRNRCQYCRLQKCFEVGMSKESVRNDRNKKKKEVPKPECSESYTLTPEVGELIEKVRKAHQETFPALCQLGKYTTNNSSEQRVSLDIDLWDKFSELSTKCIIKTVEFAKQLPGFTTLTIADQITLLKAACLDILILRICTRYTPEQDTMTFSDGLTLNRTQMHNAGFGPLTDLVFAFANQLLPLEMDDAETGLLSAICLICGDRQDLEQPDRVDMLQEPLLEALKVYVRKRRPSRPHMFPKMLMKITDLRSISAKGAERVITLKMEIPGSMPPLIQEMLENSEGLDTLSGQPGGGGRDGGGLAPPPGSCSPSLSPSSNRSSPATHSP

With `Cc1cccc([N+](=O)[O-])c1C`, the call in test [1], in test [2], in test [3], in [4], in test [5] and in test [6] was inactive. In addition, the compound was classed as inactive in test [7], in test [8], in test [9], in test [10], in [11] and in [12]. The outcome in [13], in test [14], in test [15], in test [16], in test [17] and in [18] was inactive.

In the case of `O=C(N[C@@H](Cc1ccccc1)[C@@H](O)C(=O)N1C[C@@H](O)[C@@H](O)C1)c1cc2cc(Cl)ccc2[nH]1`, the AC50 (usually the concentration giving half of the maximal activity seen) in [1] is 104 µM (active); in [2] it was 107 µM (active); in [3], 97.2 µM (active); in [4], 108 µM (active); in test [9], 104 µM (active); in test [15], 60.5 µM (active). In addition, the AC50 in test [17] is 159 µM (active). Further, the compound was classed as inactive in test [5], in [6], in [7], in [8], in test [10] and in test [11]. Further, the compound was called inactive in test [12], in [13], in [16] and in [19].

In the case of `CCCCC(CC)COC(=O)CC(C(=O)OCC(CC)CCCC)S(=O)(=O)O` (centres undefined), the half-maximal activity concentration (AC50) in [1] was 141 µM (active); in test [2], 108 µM (active); in test [3] it was 112 µM (active); in test [4], 80.8 µM (active); in test [6] it was 102 µM (active); in test [9], 103 µM (active). The result in [5], in test [7], in test [8], in [10], in [11] and in test [12] was inactive. In addition, the result in test [13], in test [15], in test [16], in [17], in test [18] and in test [19] was inactive. Also, in test [20], the compound was called inactive.
